Screening results (PubChem)
a7 integrin act – integrin-mediated muscular dystrophy alleviation activation | alpha7betagal myoblasts, beta-gal FDG fluorescence, 48 h | Potency, µM (top dose mostly 38.3 µM), for the others: top-dose activation, most hits filed as activators | hit rate 0.064% among 350,000;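 note: potency is the fitted concentration of half-maximal effect; 100% = response of the positive control SU9516; nearly all actives have a fitted effect of over 60% in size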
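alpha7betagal+/- myoblasts (passage 13, 250/well) treated 48 h at 37C with compounds at 1:260 dilution of DMSO stock. Lysed, then beta-galactosidase activity read as FDG fluorescence (ex 480/em 540) after 30 min, with pre-read for autofluorescence.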
BRCA1 expr act – increases BRCA1 expression; MCF7-BRCA1-FFLuc reporter, luminescence, 48 h; response scale: scaled: vehicle 0%, 10 µM genistein 100%; hit rate 1.1% among 380,000; Potency, µM (doses to about 46.1 µM), for the others: at the highest dose activation, actives largely listed as activators; note: potency is the fitted concentration of half-maximal effect; nearly all actives have a fitted effect of over 80% in size
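Luminescence from a BRCA1-driven firefly luciferase in MCF7 cells was read after 48 h compound exposure at 37 C. Data normalized against DMSO and a 10microM genistein activation control, then curve-fitted across the titration.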
Nrf2 ARE act – activators of Nrf2 (ARE) signaling. AID 624171. AREc32 ARE-luciferase reporter (MCF7-derived line), luminescence, 24 h. Potency, µM (series often up to 46.1 µM), for the others: at the top dose activation, hits mostly activators. hit rate 0.31% among 410,000; note: potency is the fitted concentration of half-maximal effect; % of control where 0% means no effect; nearly all actives have a fitted effect of over 65% in size
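AREc32 cells carrying an ARE-driven firefly luciferase reporter were seeded at 1000 cells/well in OPTI-MEM with 5% FBS, then exposed to compound for 24 hr at 37 deg C. Luminescence was read with Steady-Glo after 30 min at RT.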
IL-2 act – IL-2 activation; hit rate 0.065% among 360,000; IL-2 activation reporter assay, cell-based qHTS; stimulated with anti-CD3/CD4/CD28 beads; in transgenic mouse T cells; activation, % (series mostly up to about 46 µM); in the data active = activation above about 50%; inconclusive = mostly about 30% to 49%; note: 0% is about no effect
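Unstimulated transgenic mouse T cells; 60-min compound exposure; bead-based TCR/CD4/CD28 stimulation; 18 h culture, 37 degrees C; dual fluorescence (EGFP, DsRed) plate cytometry.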
N370S GC – inhibits or activates N370S mutant glucocerebrosidase; P04062; AID 2101; hit rate 0.092% among 330,000; Potency, µM (series often up to 59.4 µM), for the others: top-dose activity change, negative = inhibition, hits mostly inhibitors; N370S GC spleen homogenate, 4MU-glucoside fluorescence;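 note: potency is the fitted concentration of half-maximal effect; 0% = full enzyme activity and -100% = no enzyme basal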
Chronic BCR inh – chronic active BCR signaling inhibition; hit rate 0.05% among 340,000; ABC-DLBCL IkBa-CBG/CBR reporter, luminescence ratio, 4 h; Potency, µM (highest dose often 46.1 µM), inactives show at the highest dose activity change, negative = inhibition, actives largely listed as inhibitors; active = well fitted inhibition curve with a large enough effect in the signal ratio, with a control signal flat, not every such curve was filed as active; inconclusive = small, poorly fitted or top-dose-only effect, or effect the other way, or a change in a side signal; the % refers to the signal ratio;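 note: potency is the fitted concentration of half-maximal effect; plate controls were basal doxycycline-induced cells for no effect and cells given 10 µM MG132 for full effect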
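Concentration-response series (up to 46 uM) were applied to TMD8 dual-reporter cells for 4 h at 37C with doxycycline. Green/red ratio, after filter-overlap correction, defined %Activity; red signal alone was normalised to basal cells and zero luminescence.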
The depositor's hits bear a star; ? = inconclusive; . = no result given; ! = not confirmed by another sample; [ ] = another dose, or the depositor's remark. Hits are enriched below; roughly 1.4% of the tested compounds scored in any of these assays. Unless noted, calls come from the whole dose curve; as a rule, active = well fitted curve in the direction sought with a large enough effect; inconclusive = small, poorly fitted or top-dose-only effect, or another doubt; inactive = no such curve, though single readings can be large; an effect the other way counts as inactive or inconclusive.

SMILES	a7 integrin act	BRCA1 expr act	Nrf2 ARE act	IL-2 act	N370S GC	Chronic BCR inh
O=C1C2=CC[C@H]3C(=O)N(C[C@@H]4CCCO4)C(=O)[C@@H]3[C@@H]2[C@H](O)[C@@H]2O[C@H]12	.	.	.	.	8%[12.8 µM]	.
CN(C)c1ccc(C(=O)N=c2sccn2C)cc1[N+](=O)[O-]	-19%	11µM*	0%	-4	-15%	-16%
Cc1ccc([C@H]2N[C@]3(CCCN(Cc4ccco4)C3=O)[C@H]3C(=O)N(C)C(=O)[C@@H]23)cc1	20%	8%	0%	0	.	.
CCC(C)c1ccccc1OCCn1c(CCNC(=O)C2CCCCC2)nc2ccccc21 (centres undefined)	.	-22%	.	.	.	.
Cc1csc(NC(=O)CSc2nnc(-c3ccoc3C)o2)n1	-32%	10µM*	5%	-1	-2%	?
O=c1c(-c2ccc(O)cc2)coc2cc(OC3OC(CO)C(O)C(O)C3O)ccc12 (centres undefined)	-20%	6.3µM*	0%	-1	4%	27%
CC(/C=C/C(=O)NO)=C\[C@@H](C)C(=O)c1ccc(N(C)C)cc1	.	.	.	.	18µM*!	.
Cn1c(CCNC(=O)c2ccco2)nc2cc(NC(=O)c3ccccc3Cl)ccc21	?	8.9µM*	2%	3	-1%	?
C#CCOCCOCCOCCNc1nc(N2CCN(C(=O)CCCCCCCCCCNC(=O)[C@H](CO)n3cc(CCCCCN)nn3)CC2)nc(N2CCN(C(=O)CCCCCCCCCCNC(=O)[C@H](CCCN=C(N)N)n3cc(C[C@@H](C)CC)nn3)CC2)n1	.	.	.	.	13µM*	?
C(=Nc1cnc2ccccc2c1)c1ccncc1	.	35%	.	.	.	.
CCN(C(=O)c1ccc(NC(=O)C2CCCCC2C(=O)O)cc1)c1ccccc1 (centres undefined)	-7%	-2%	-3%	-2	.	.
COc1ccccc1CNC(=O)Cn1c(=O)nc(-c2ccccc2F)c2cc(Cl)ccc21	.	.	0%	.	.	.
CCOC(=O)C(C)On1c(-c2cccc(Cl)c2)nc2ccc([N+](=O)[O-])cc21 (centres undefined)	-24%	38%	11%	-1	0%	?
O=c1oc(=O)c2ccccc2c2ccccc12	0%	-10%	0%	-5	.	.
O=C(CSc1ncnc2ccccc12)c1cccs1	-10%	-1%	?	0	0%	?
Cc1ccc(CNC(=O)C(C)n2nc(C)n3c(cc4sccc43)c2=O)cc1 (centres undefined)	.	.	-1%	.	.	.
Cc1ccc(-c2nc(NCc3ccco3)n(S(C)(=O)=O)n2)cc1	-16%	69%	3%	-1	13%	1%
Cc1ccc2c3c([nH]c2c1C)-c1nonc1CC3	5%	8.9µM*	3%	0	-2%	13%
C=C(C)Cn1cnc2c(oc3nc4c(cc32)CCCC4)c1=O	-24%	5.6µM*	1%	0	5%	?
CCOc1ccc(C(=O)Cc2cc(OC)c(OC)cc2[N+](=O)[O-])cc1	0%	80%	0%	1	26%	2%
COc1ccc(NC(=O)c2cccnn2)cc1	-1%	13µM*	1%	-5	-8%	?
CN1CCN(NC(=O)c2cn(-c3ccccc3)nc2-c2cccc(Br)c2)CC1	-64%	-90%	14%	-1	10µM*	?
CCc1ccc(NC2=NCC(c3ccccc3)S2)cc1 (centres undefined)	-20%	11µM*	14%	-4	-12%	5%
N#C/C(=C\c1ccc(OCc2ccc(F)cc2)cc1)C(=O)Nc1cccc(C(=O)O)c1	15%	11µM*	7%	0	-5%	?
COc1ccc(/C=C/C(=O)Nc2sc(C)c(C)c2C(=O)O)cc1	.	.	-1%	.	.	.
SMILES	a7 integrin act	BRCA1 expr act	Nrf2 ARE act	IL-2 act	N370S GC	Chronic BCR inh
CCOc1ccc(-c2cnc3cccnn23)cc1	.	7.1µM*	4%	0	.	.
CC(NC(=O)c1cn(C)c2ccc(S(=O)(=O)N3CCCC3)cc2c1=O)c1ccccc1 (centres undefined)	2.8µM*	5%	0%	-5	-11%	0%
Fc1cccc2sc(N3CCOCC3)nc12	-39%	82%	3%	-1	-9%	-13%
C/C(=N\NC(=O)c1ccc(F)cc1)c1cccc(NC(=O)c2cccc(F)c2)c1	3%	52%	4%	-1	8%	?
N#Cc1cnc2nc(SCc3ccccc3)nn2c1	-18%	3.5µM*	3%	-1	-4%	?
Cc1ccsc1C(=O)N1CCCC(N2CCN(c3cccc(Cl)c3)CC2)C1 (centres undefined)	0%	-6%	0%	1	-2%	4%
CCC(C(=O)Nc1ccc2c(c1)OCCO2)n1nnc2ccccc2c1=O (centres undefined)	-26%	10µM*	2%	-3	-1%	-5%
CCSc1ncc(Cl)c(C(=O)Nc2sc3c(c2C(=O)NCCOC)CCCC3)n1	.	9%	.	.	.	.
COC(=O)c1sc(-c2cccs2)cc1NC(=O)/C=C/C(=O)O	-42%	-39%	16µM*	-3	-4%	?
